Data from ChEMBL document CHEMBL3988442, “University of Dundee, Small-Polar-MMV Screening Library” (2021).
Among all 48,000 compounds or so, about 13,000 (27%) showed an effect of 50% or more. This is one part of the list.

test system: Wolbachia pipientis; assay: Anti-Wolbachia Cell-Based Screen; type: functional; parameters: scale not given: in the data most compounds retested in dose-response had high values; conditions: 5 µM

First: Cc1cnc(C(=O)N2CCC3(CC2)CC(c2ccncc2)C(=O)N3)cn1 (stereo not given)
Second: Cc1cnc(N2CCC3(CC2)CC3C(=O)NCC2CC2)nc1 (stereo not given)
The “Percent Effect” value of the first is higher: -2.987% for the first, -18.23% for the second.

First: CCCn1nnnc1CN(C)C(C)c1ccc(C)cc1 (stereo not given)
Second: Cc1ccc(CNCc2nnc3n2CC(C(F)(F)F)CC3)cc1 (stereo not given)
The “Percent Effect” value of the first is higher: 0.6006% for the first, -7.096% for the second.

Going from `COc1ccc(C2(c3nc(-c4cnn(C)c4)no3)CCOCC2)cc1` to `COc1ccc(C(=O)Nc2c(C)nn(C(C)C)c2C)cc1`, the “Percent Effect” value rises from -8.889% to 14.16%.

First: O=C(NC(CO)CO)c1coc(COc2cccc(F)c2)n1
Second: CCSCCNC(=O)C(c1cccc(F)c1)N(C)C (stereo not given)
The “Percent Effect” value of the first is higher: 9.537% for the first, -18.47% for the second.

First: CCN(C(=O)CN(C)C(c1cccc(F)c1)c1ccccn1)C1CC1 (stereo not given)
Second: CCN(CC)CC(=O)N(C)C(c1cccc(F)c1)c1ccccn1 (stereo not given)
The “Percent Effect” value of the first is lower: 13.51% for the first, 97.45% for the second.

Going from `CC(C)N(C)CC(=O)N(C)C(c1cccc(F)c1)c1ccccn1` (stereo not given) to `CCN(CC)S(=O)(=O)CCNC(=O)N(C)C(C)c1ccccn1` (stereo not given), the “Percent Effect” value falls from 102.7% to -1.522%.

First: CCS(=O)(=O)NCCCNC(=O)N(C)C(C)c1ccccn1 (stereo not given)
Second: Cn1cc(NC(=O)c2ccccn2)cc(Br)c1=O
The “Percent Effect” value of the first is lower: -6.07% for the first, 3.766% for the second.

Going from `O=S(=O)(C1CC1)N1CC[C@]2(C[C@@H](OCC3CCOCC3)CO2)C1` to `CN(C)CCN1CCO[C@H]2CN(C(=O)C3CCOCC3)C[C@H]21`, the “Percent Effect” value falls from -13.41% to -13.47%.

First: Cc1c(C(=O)N(C)CC(F)(F)F)nnn1-c1ccccc1Cl
Second: Cn1cc(NC(=O)c2ccccn2)cc(Cl)c1=O
The “Percent Effect” value of the first is higher: -1.465% for the first, -1.878% for the second.

Compared with `COCCn1cnc2ccc(NC(=O)C3CC3)cc2c1=O`, `COCCn1cnc2ccc(NC(=O)C(C)C)cc2c1=O` is higher in “Percent Effect” value: 108.4% for the first, 110.7% for the second.

Compared with `COCCOc1ccc(NC(=O)C2CCC2)cn1`, `COCCN1C=NC2(CCC(C(=O)Nc3ccc(C)cc3)CC2)C1=O` (stereo not given) is lower in “Percent Effect” value: -0.09217% for the first, -4.018% for the second.

Going from `COCCn1cc(NC(=O)C(C)CCc2ccccc2F)ccc1=O` (stereo not given) to `COCCn1cc(NC(=O)NC(C)CCc2ccccc2)ccc1=O` (stereo not given), the “Percent Effect” value rises from -6.604% to -2.537%.

First: COCCn1cnc2ccc(NC(=O)c3ccc(OC)cc3)cc2c1=O
Second: COCCn1cnc2ccc(NC(=O)c3ccccn3)cc2c1=O
The “Percent Effect” value of the first is higher: 162.9% for the first, 106.6% for the second.

First: COc1cccc(C(=O)Nc2ccc(OC3CCN(C)CC3)cc2)c1
Second: CC1CCCN1C1CCN(C(=O)c2cccc(-c3ccoc3)c2)CC1 (stereo not given)
The “Percent Effect” value of the first is higher: 16.42% for the first, 2.618% for the second.

First: CC(=O)NCCC(=O)NC1(c2ccc(Cl)c(Cl)c2)CC1
Second: O=C(CCc1ccsc1)Nc1cnccc1O
The “Percent Effect” value of the first is lower: 3.477% for the first, 9.927% for the second.

Going from `CC(NC(=O)COc1cccc[n+]1[O-])C1CC1` (stereo not given) to `COC(=O)N1CCN(CCCc2nnnn2-c2ccccc2)CC1`, the “Percent Effect” value falls from -6.842% to -41.56%.

Compared with `CC(C)CCN1CCc2[nH]nc(C(=O)N3CC=CC3)c2C1.O=C(O)C(F)(F)F.O=C(O)C(F)(F)F`, `CN(C)CCN1CCO[C@H]2CN(C(=O)c3ccsc3)C[C@H]21.O=C(O)C(F)(F)F.O=C(O)C(F)(F)F` is higher in “Percent Effect” value: -3.7% for the first, 117.2% for the second.

First: CO[C@@H]1CCN(Cc2c(C)noc2C)[C@@H]2CN(Cc3ccco3)C[C@@H]21.O=C(O)C(F)(F)F.O=C(O)C(F)(F)F
Second: CO[C@@H]1CCN(Cc2cnn(C)c2)[C@@H]2CN(Cc3ccco3)C[C@@H]21.O=C(O)C(F)(F)F.O=C(O)C(F)(F)F
The “Percent Effect” value of the first is higher: 102.8% for the first, 6.003% for the second.

Going from `CO[C@H]1CCN(Cc2c(C)noc2C)[C@@H]2CN(Cc3cccnc3)C[C@H]12.O=C(O)C(F)(F)F.O=C(O)C(F)(F)F.O=C(O)C(F)(F)F` to `CO[C@@H]1CCN(Cc2c(C)noc2C)[C@@H]2CN(Cc3cccnc3)C[C@@H]21.O=C(O)C(F)(F)F.O=C(O)C(F)(F)F.O=C(O)C(F)(F)F`, the “Percent Effect” value falls from 114.1% to 82.84%.

Compared with `Cc1noc(C)c1CN1C[C@@H](N(C)Cc2ccco2)[C@H]2OCCC[C@H]21.O=C(O)C(F)(F)F.O=C(O)C(F)(F)F`, `COCC1CN(Cc2c(C)noc2C)Cc2ccnn2C1.O=C(O)C(F)(F)F.O=C(O)C(F)(F)F` (stereo not given) is lower in “Percent Effect” value: 12.06% for the first, -2.816% for the second.

Going from `CO[C@H]1CCN(Cc2cnn(C)c2)[C@@H]2CN(Cc3cccnc3)C[C@H]12.O=C(O)C(F)(F)F.O=C(O)C(F)(F)F.O=C(O)C(F)(F)F` to `CO[C@@H]1CCN(c2ncc(F)cn2)[C@@H]2CN(Cc3cccnc3)C[C@@H]21.O=C(O)C(F)(F)F.O=C(O)C(F)(F)F.O=C(O)C(F)(F)F`, the “Percent Effect” value falls from 4.089% to -6.486%.

Going from `CO[C@H]1CCN(Cc2c(C)noc2C)[C@@H]2CN(Cc3ccncc3)C[C@H]12.O=C(O)C(F)(F)F.O=C(O)C(F)(F)F.O=C(O)C(F)(F)F` to `CO[C@H]1CCN(Cc2cccc(C)n2)[C@@H]2CN(Cc3cccnc3)C[C@H]12.O=C(O)C(F)(F)F.O=C(O)C(F)(F)F.O=C(O)C(F)(F)F.O=C(O)C(F)(F)F`, the “Percent Effect” value falls from 106.3% to -9.589%.

First: Cc1noc(C)c1CN1CC[C@H]2OCC[C@@H](C(=O)NCC3CC3)[C@@H]2C1.O=C(O)C(F)(F)F
Second: O=C(O)C(F)(F)F.O=C([C@@H]1CN(Cc2nccs2)C[C@H]2OCC[C@H]21)N1CCOCC1
The “Percent Effect” value of the first is higher: -16.42% for the first, -26.11% for the second.

Going from `O=C(Cc1ccc(F)cc1Cl)N1CC[C@H](CO)[C@@H](O)C1` to `Cc1cc(CN2C[C@@H]3CN(C(=O)c4cccn4C)CCO[C@@H]3C2)no1.O=C(O)C(F)(F)F`, the “Percent Effect” value rises from 3.077% to 9.61%.

Compared with `COc1cccc2c1OCC(C(=O)N1CCN(S(C)(=O)=O)CC1)C2` (stereo not given), `COCCN(Cc1ccncc1)C(=O)C1COc2ccccc2C1` (stereo not given) is lower in “Percent Effect” value: 0.5994% for the first, -25.57% for the second.

Compared with `CSCC[C@@H](CO)Nc1ccc(-c2nc(C3CC3)no2)cn1`, `COCCc1nc(CN2CC(C)(c3ccccc3)CCC2=O)no1` (stereo not given) is higher in “Percent Effect” value: -21.62% for the first, -5.62% for the second.

Going from `Cc1noc(CS(=O)(=O)C/C=C/c2ccccc2)n1` to `O=C(NC[C@H]1OC[C@@H](NC2CCOCC2)[C@@H]1O)Nc1ccccc1`, the “Percent Effect” value rises from -7.047% to 14.81%.

Compared with `O=C(O)C(F)(F)F.O=C(c1ccsc1)N1CCO[C@@H]2CN(Cc3ccco3)CC[C@@H]2C1`, `O=C(O)C(F)(F)F.O=C(c1ccsc1)N1CCO[C@@H]2CN(Cc3ccccn3)CC[C@@H]2C1` is lower in “Percent Effect” value: 99.14% for the first, 3.038% for the second.

Going from `N#Cc1cccc(CN2CC[C@@H]3CO[C@@H](CN4CCCC4)[C@@H]3C2)c1.O=C(O)C(F)(F)F.O=C(O)C(F)(F)F` to `N#Cc1cccc(CN2CC[C@@H]3CN(c4ncccn4)CCO[C@@H]3C2)c1.O=C(O)C(F)(F)F`, the “Percent Effect” value rises from -0.4401% to 115.7%.

First: O=C(O)C(F)(F)F.O=C(c1ccco1)N1CCO[C@@H]2CN(c3ccccn3)CC[C@@H]2C1
Second: O=C(O)C(F)(F)F.O=C(c1ccco1)N1CCO[C@@H]2CN(Cc3nccs3)CC[C@@H]2C1
The “Percent Effect” value of the first is lower: 6.986% for the first, 104% for the second.

First: CCc1cnc(N2CC[C@@H]3CN(C(=O)c4ccco4)CCO[C@@H]3C2)nc1
Second: Cc1cnc(N2CC[C@@H]3CN(Cc4ccncc4)CCO[C@@H]3C2)nc1.O=C(O)C(F)(F)F.O=C(O)C(F)(F)F
The “Percent Effect” value of the first is higher: 10.92% for the first, -11.53% for the second.

First: Cn1cccc1C(=O)N1CCO[C@@H]2CN(Cc3nccs3)C[C@@H]2C1.O=C(O)C(F)(F)F
Second: O=C(O)C(F)(F)F.O=C(c1ccsc1)N1CCO[C@@H]2CN(Cc3nccs3)C[C@@H]2C1
The “Percent Effect” value of the first is higher: 127.2% for the first, 102% for the second.

First: COCCN1CCO[C@@H]2CN(Cc3sccc3C)C[C@@H]2C1.O=C(O)C(F)(F)F.O=C(O)C(F)(F)F
Second: Cn1cc(CN2CCO[C@@H]3CN(Cc4ccoc4)C[C@@H]3C2)cn1.O=C(O)C(F)(F)F.O=C(O)C(F)(F)F
The “Percent Effect” value of the first is lower: -3.44% for the first, 9.777% for the second.

Compared with `CCCS(=O)(=O)NC1CCN(c2nnc(C)c(C)c2C#N)CC1`, `Cc1cc(N2CCC(N3CCOCC3)C2)n2nc(C)c(C)c2n1` (stereo not given) is higher in “Percent Effect” value: -4.578% for the first, -1.501% for the second.

First: CCS(=O)(=O)N1C[C@@H]2CN(Cc3ccco3)CCO[C@@H]2C1.O=C(O)C(F)(F)F
Second: O=C(O)C(F)(F)F.O=C(O)C(F)(F)F.c1coc(CN2C[C@@H]3CN(Cc4ccoc4)CCO[C@@H]3C2)c1
The “Percent Effect” value of the first is lower: -13.85% for the first, 116.5% for the second.

Going from `CN(C)CCN1CCO[C@H]2CN(C(=O)N(C)C)C[C@H]21.O=C(O)C(F)(F)F.O=C(O)C(F)(F)F` to `O=C(O)C(F)(F)F.O=C(c1ccsc1)N1CCO[C@@H]2CN(Cc3cccs3)C[C@@H]2C1`, the “Percent Effect” value rises from 6.005% to 14.76%.

Going from `CC(CCNC(=O)N(C)CC1CCOCC1)N1CCCCC1` (stereo not given) to `O=C([C@@H]1Cc2[nH]cnc2CN1C(=O)NC1CCCCC1)N1CCCC1`, the “Percent Effect” value rises from -7.573% to 6.906%.

First: CCc1nc(CN2CCCN(C(=O)C(C)n3ccnc3)CC2)cs1 (stereo not given)
Second: CC(C)N(C(=O)N1CCn2cncc2C1)C(C)C
The “Percent Effect” value of the first is lower: 0.184% for the first, 10.83% for the second.

Going from `O=C(NC1CCCCC1)[C@H]1CNC[C@@H](COc2cccnc2)C1` to `O=C(NCC1CC1)C1CN(C(=O)NC2CCCC2)Cc2cncn2C1` (stereo not given), the “Percent Effect” value rises from 11.4% to 100.7%.

Going from `CCS(=O)(=O)N1Cc2cncn2CC(C(=O)NCC2CC2)C1` (stereo not given) to `CN(C)CCN1CC2(CCCN(c3ncc(Cl)cc3F)C2)CCC1=O` (stereo not given), the “Percent Effect” value falls from 119.2% to 4.533%.
